# Screens deposited in PubChem by National Center for Advancing Translational Sciences (NCATS).
# MBNL1-CUG inh – inhibitors of human MBNL1 binding to CUG repeat RNA; Q9NR56; TR-FRET MBNL1-His/biotin-(CUG)12 binding, 665/545 ratio; Potency, µM (highest dose often 57.5 µM), without a hit: top-dose activity change, negative = inhibition, hits mostly inhibitors; 280,000 tested, 0.036% active; AID 2675; active means well fitted inhibition curve with a large enough effect in the signal ratio, with a control signal flat, not every such curve was filed as active; inconclusive means small, poorly fitted or top-dose-only effect, or effect the other way, or a change in a side signal; inactive means no such curve, though single readings can be large or run the other way; the % refers to the signal ratio; further: potency means the concentration at half of the fitted maximal effect; on the % scale 0 is the no-effect control and ±100 the full control effect
# Target sequence (Q9NR56 whole entry, looked up): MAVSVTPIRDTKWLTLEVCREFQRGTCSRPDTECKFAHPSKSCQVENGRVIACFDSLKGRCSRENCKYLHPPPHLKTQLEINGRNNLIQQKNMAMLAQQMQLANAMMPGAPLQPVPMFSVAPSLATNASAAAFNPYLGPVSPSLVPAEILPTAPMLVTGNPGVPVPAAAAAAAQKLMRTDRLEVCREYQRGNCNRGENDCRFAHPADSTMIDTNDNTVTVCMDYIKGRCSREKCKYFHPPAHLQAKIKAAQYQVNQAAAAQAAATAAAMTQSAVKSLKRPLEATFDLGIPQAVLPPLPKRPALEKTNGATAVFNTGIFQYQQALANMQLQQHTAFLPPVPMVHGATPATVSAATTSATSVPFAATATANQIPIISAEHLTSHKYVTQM
#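 Compound titration spanned 92 nM–58 uM against the MBNL1-His/biotin-(CUG)12 complex. After 60 min at room temperature with 5 nM streptavidin-XL665 and 0.055 ng/ul terbium anti-His, ratiometric 665/545 nm emission (Ex 340 nm) normalized to controls.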
# Mm-Cpn inhibitor – blocks the Methanococcus maripaludis chaperonin Mm-Cpn; purified Mm-Cpn ATPase, ADP Transcreener TR-FRET; Potency, µM (series often up to 76.9 µM), without a hit: at the highest dose activity, negative = inhibition, most hits filed as inhibitors; 330,000 tested, 0.031% active; AID 504842; further: potency means the concentration at half of the fitted maximal effect; on the % scale 0 is the no-effect control and ±100 the full control effect; nearly all actives have a fitted effect of over 80% in size
#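 ATP (10 uM final) was added to archaeal chaperonin (25 nM final) after 10 min exposure to test compound at 37°C; after 30 min further incubation, ADP was detected by competitive TR-FRET.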
# Epigenetic derep – regulators of epigenetic silencing causing reporter derepression in mouse cells. murine LDR cells, GFP reporter derepression, 30 h. Potency, µM (top dose mostly 53.9 µM), without a hit: top-dose GFP activation, actives largely listed as activators. 280,000 tested, 0.2% active. AID 1865; further: potency means the concentration at half of the fitted maximal effect; % of control where 0% means no effect; nearly all actives have a fitted effect of over 60% in size
#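 Reporter derepression read as number of fluorescent GFP-positive objects, 20-120 um in size, counted by laser-scanning cytometer. Mouse LDR line with an epigenetically silenced CMV-GFP locus; compound incubation 30 h, 37 C.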
# Akt phos inh – Akt phosphorylation inhibition. Neuro2A IGF-stimulated pAkt S473 HTRF, 20 min; active compounds read low. activity change, % for hits at 50 µM. 360,000 tested, 0.32% active. AID 651550; in the data active means activity change below about -80%; inconclusive means mostly about -51% to -80%; further: on the % scale 0 is the no-effect control and ±100 the full control effect
#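 Single-point screen (50 µM final compound) in Neuro2A cells stimulated 20 min with 6 nM IGF at 37 deg C. After lysis, Ser473-phosphorylated Akt read by HTRF (ex 330 nm, em 615/665 nm) as the 665/615 ratio.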
# uPA surface inh – inhibitors of cell surface uPA generation; Potency, µM (highest dose often 38.3 µM), for the others: at the highest dose activity change, negative = inhibition, actives largely listed as inhibitors; cell surface uPA generation assay, qHTS; 330,000 tested, 0.31% active; active means well fitted inhibition curve with a large enough effect; inconclusive means small, poorly fitted or top-dose-only effect; inactive means no such curve, though single readings can be large or run the other way; tested in mouse RAW 264.7 cells; further: potency means the concentration at half of the fitted maximal effect; on the % scale 0 is the no-effect control and ±100 the full control effect; nearly all actives have a fitted effect of over 55% in size
# CCT modulator – modulators of cytosolic chaperonin (CCT/TRiC) activity; activity change, % (no concentration beside the values), hits read low; 360,000 tested, 0.3% active; purified chaperonin ATPase assay, HTRF ADP detection, 30 min; in the data active means activity change below about -30%; further: on the % scale 0 is the no-effect control and ±100 the full control effect
#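 We incubate TRiC, 40 or 20 nM final, with library compounds at 76 uM and 10 uM ATP for 30 min at 37 °C. ADP formed is detected with Transcreener HTRF reagents after 30 min at room temperature.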
# * marks the source's active call; other numbers are inactive results; i = inactive; ? = inconclusive; nt = no result shown; [ ] = another dose, or the depositor's remark. Compounds with a hit are over-represented: about 0.97% of the library has one in this group of screens. Unless noted, the call rests on the fitted dose curve; in most records, active means well fitted curve in the direction sought with a large enough effect; inconclusive means small, poorly fitted or top-dose-only effect, or another doubt; inactive means no such curve, though single readings can be large; an effect the other way counts as inactive or inconclusive.
SMILES,MBNL1-CUG inh,Mm-Cpn inhibitor,Epigenetic derep,Akt phos inh,uPA surface inh,CCT modulator
COc1ccc(C(=O)Sc2ccc(C)cc2)cc1OC,-2%,2%,-3%,i,-16%,-1
O=C(CN1CCN(Cc2ccccc2)CC1)N/N=C/c1cccnc1,nt,0%,0%,i,12%,-36*
Cc1ccc(S(=O)(=O)NC(=O)COc2ccccc2C)c(C)c1,-7%,0%,nt,i,0%,1
COC(=O)C1=C(C)NC(=O)CC1c1cccc(Cl)c1Cl (stereo not given),-1%,0%,0%,i,-2%,-30*
C=CCNc1nc2ccccc2nc1NS(=O)(=O)c1ccc(OC)cc1,6%,-4%,nt,i,-2%,-4
Cc1nn(-c2nc(-c3ccco3)cc(C(F)(F)F)n2)c(C)c1Cl,-1%,-5%,2%,-116%*,3%,-11
Clc1ccc(-n2ncc3c(N4CCCCCC4)ncnc32)cc1,?,-3%,-1%,i,?,0
Cc1cccc(CNC(=O)c2ccc(Cn3c(=O)c4cccn4c4cccnc43)cc2)c1,nt,nt,18µM*,nt,nt,nt
COc1cccc(N2C(=O)C(CC(=O)Nc3ccccc3)N(CCc3sccc3C)C2=O)c1 (stereo not given),nt,nt,-2%,nt,nt,nt
CC(=O)c1cccc(NC(=S)NC(=O)c2ccc(Br)cc2)c1,?,-3%,0%,i,-1%,-40*
COC(=O)c1ccc(-n2c(C)cc(C(=O)CCl)c2C)cc1,-4%,1%,1%,i,6.3µM*,-2
CC1CCCC(NC(=O)CCNC(=O)c2ccc([N+](=O)[O-])cc2)C1C (stereo not given),?,-2%,nt,i,1%,0
Cc1nnc(SCC(=O)N(C)C2CCCCC2)s1,2%,-10%,9%,i,6%,-2
CC(C)Cc1nnc(NC(=O)c2cccc(S(=O)(=O)N3CCOCC3)c2)s1,nt,?,nt,i,-16%,-59*
N#Cc1c(NC(=O)C2CC(c3ccccc3Cl)=NO2)sc2c1CCC2 (stereo not given),4%,1%,-1%,i,-5%,-92*
Cc1ccc(CNC(=O)c2ccc(Cn3nc(C)cc3C)o2)cc1,-3%,-1%,nt,nt,-8%,-73*
Cc1ccc(C(=O)Nc2cccc(NC(=O)c3cccs3)c2)c(C)c1,-2%,0%,nt,i,13µM*,1
O=C(NC(=S)Nc1ccc(N2CCN(C(=O)c3ccccc3)CC2)cc1)c1cccs1,3%,0%,1%,i,-11%,-3
COc1ccc(-n2cnnc2SCC(=O)N2CCN(c3ccccc3)CC2)cc1,-7%,0%,-1%,-108%*,0%,-2
CCN(CC)CCC[C@H](C)Nc1c2ccc(Cl)cc2nc2ccc(OC)cc12,nt,nt,3.5µM*,nt,nt,nt
Cc1ccc(NC(=O)c2sc3ncnc(N4CCN(c5ccccn5)CC4)c3c2C)c(C)c1,149%,?,nt,i,9%,0
CCn1c(O)c(N=NC(=O)CNC(=O)Cc2ccccc2)c2ccccc21,?,-1%,nt,i,2%,2
CCNC(=O)C1CCN(Cc2cc3ccccc3n2Cc2ccc(C)cc2)CC1,nt,nt,0%,nt,nt,nt
Cn1c(-c2ccccc2)c(/C=N/NC(=O)c2ccc(O)cc2)c2ccccc21,1%,-6%,0%,i,3.5µM*,-1
CCOC(=O)c1sc(N)c(C#N)c1CSc1nnc(C2CC2)n1N,6%,1%,0%,i,6%,-39*
SMILES,MBNL1-CUG inh,Mm-Cpn inhibitor,Epigenetic derep,Akt phos inh,uPA surface inh,CCT modulator
Cc1ccc(Cl)cc1Nc1nc(-c2sc(NC(=O)c3ccco3)nc2C)cs1,129%,-17%,-1%,i,7.9µM*,0
Nc1nn(-c2ccccc2)c(N)c1N=Nc1ccccc1,?,-3%,-2%,i,5µM*,-1
C=C1CSc2nc(=O)c3c4c(sc3n21)CCC4,-12%,-1%,-5%,-115%*,4%,1
CC1=C(C(=O)N(C)C)CC(CC(=O)NC(c2ccccc2)c2ccccc2)C(=O)N1Cc1ccccc1 (stereo not given),nt,nt,nt,i,nt,-48*
Cc1ccc(-n2nc(CO)c(C(=O)NC(C)CCCc3ccccc3)n2)cc1 (stereo not given),nt,nt,1%,nt,nt,nt
COc1ccc(CNC(=O)CSc2ncc3c(n2)-c2cc(Cl)ccc2N(Cc2ccccc2)S3(=O)=O)cc1,nt,nt,3%,nt,nt,nt
Cc1cccc(N(CC(=O)NCCSc2ccc(Cl)cc2)S(C)(=O)=O)c1C,nt,nt,2%,nt,nt,nt
COc1ccc(NC(=O)C2CC(=O)N(Cc3ccc(C)cc3)C2)cc1S(=O)(=O)N1CCCCC1 (stereo not given),-10%,2%,-2%,i,-15%,0
CCn1c(SCC(=O)NC2CC2)nnc1-c1cccs1,nt,0%,nt,i,12%,-3
COC(=O)c1sccc1NC(=O)c1ccc(C)cc1,?,-3%,nt,i,-2%,-1
COc1ccc(S(=O)(=O)Nc2cc(SCC(=O)O)c(O)c3ccccc23)cc1,?,-27%,nt,i,11µM*,-1
O=c1cc(-c2ccccc2)[nH]c2cc(Cl)ccc12,8%,-5%,-2%[96.6 µM],i,0.045µM*,-2
O=C(Nc1ccccc1C(=O)NC(Cc1ccc(O)cc1)C(=O)O)c1ccccc1 (stereo not given),2%,0%,-2%,i,1%,-36*
COc1cc(O)c2c(=O)c(-c3ccc(O[C@@H]4O[C@H](CO)[C@@H](O)[C@H](O)[C@H]4O)cc3)coc2c1,5%,-1%,nt,i,-8%,-2
Cc1ccc(-c2nnn(CC(=O)N(CCN3CCOCC3)C(C(=O)NC(C)(C)C)c3ccc(C)o3)n2)cc1 (stereo not given),8%,0%,-1%,i,-1%,1
CCCCC1=CC2=C(c3ccco3)C(=O)C(C)(OC(=O)c3ccc(OC)cc3)C(=O)C2=CN1Cc1ccccc1 (stereo not given),?,-2%,18µM*,i,-1%,-1
CCc1nnc(N/N=C/c2cccs2)n1N,-8%[11.5 µM],0%,1%,i,-12%,-43*
C=CCN1C(=O)/C(=C/N(C)C)S/C1=N\S(=O)(=O)c1cccs1,nt,nt,nt,i,nt,1
CC(C)NC(=O)c1cc2cc(Br)ccc2oc1=O,13%,-2%,0%,i,5%,-1
O=[N+]([O-])c1ccc(N/N=C/c2cccc(O)c2O)c(S(=O)(=O)N2CCOCC2)c1,?,4%,5%,i,?,1
O=C(C[C@H]1C[C@H](C(=O)N2CCCCC2)[C@@]2(CCc3ccccc3)c3[nH]c4cc(-c5ccco5)ccc4c3CCN2C1=O)NCCC1=CCCCC1,nt,-2%,nt,i,2%,-89*
COc1ccc(C)cc1NC(=O)c1sc2ncnc(N3CCN(c4ccccn4)CC3)c2c1C,3%,-10%,nt,i,2%,-139*
